Measurements reported in PubChem BioAssay.
Potency and affinity values are given separately. Inconclusive results are not listed. The source made the active and inactive calls.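 The calls were made as follows, unless noted: active = fitted dose curve reaches 40% lysis signal rise at or below the highest valid concentration tested for that sample; inconclusive = flat fit between 30% and 70%, or poor curve fit; inactive = signal falls, stays flat within 30%, or no crossing.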

What was measured:
[1] = Cryptococcus neoformans growth inhibition, dose response, Alamar Blue, cherry-picks (AID 686998;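 active = falling signal with fitted half-maximal potency no higher than twice the top valid tested dose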); details: 24 h; series mostly up to 35 µM
[2] = inducers of Cryptococcus neoformans cell lysis, dose response, AK release luminescence, cherry-picks (AID 687000);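 also: luminescent detection of adenylate kinase leaking from lysed yeast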; details: C. neoformans lysis, adenylate kinase release luminescence, 4 h, 100% = twice the neutral-control signal; series mostly up to 15 µM
[3] = HepG2 cell cytotoxicity, dose response, cytotoxicity control, cherry-picks, set 2 (AID 687002;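 active = a dose-response fit showing signal loss, with half-maximal concentration no higher than twice the top tested dose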); details: HepG2 viability, ATP luminescence (CellTiter-Glo), 48 h; series mostly up to 26 µM
[4] = HeLa cell cytotoxicity, dose response, cytotoxicity control, ATP luminescence, cherry-pick samples (AID 687004;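 active = a fitted half-maximal concentration no higher than twice the top valid tested dose, with signal falling as cells die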); details: HeLa viability, ATP luminescence (CellTiter-Glo), 48 h; series mostly up to 26 µM

Measured: outcome

C[C@@H]1CN([C@H](C)CO)C(=O)CCCn2cc(nn2)CO[C@@H]1CN(C)C(=O)CCCN(C)C
inactive: [1] | [2] | [3] | [4]

C[C@H](CO)N1C[C@H](C)[C@H](CN(C)S(=O)(=O)c2ccccc2)Oc2ccc(NS(=O)(=O)c3ccc(F)cc3)cc2C1=O
inactive: [1] | [2] | [3] | [4]

O=C(C[C@H]1CC[C@H]2[C@@H](COC[C@@H](O)CN2C(=O)c2ccc(F)cc2)O1)N1CCOCC1
inactive: [1] | [2] | [3] | [4]

CO[C@@H]1CN(C)C(=O)c2ccc(NC(=O)C3CC3)cc2OC[C@H](C)N(C(=O)c2ccncc2)C[C@H]1C
inactive: [1] | [2] | [3] | [4]

CO[C@H]1CN(C)C(=O)c2cc(NC(=O)c3ccccc3F)ccc2OC[C@H](C)N(C(C)=O)C[C@H]1C
inactive: [1] | [2] | [3] | [4]

CC(NC(=O)COc1ccc([N+](=O)[O-])cc1)c1ccccc1 (configuration not stated)
inactive: [1] | [2] | [3] | [4]

C[C@H](CO)N1C[C@H](C)[C@H](CN(C)C(=O)c2ccccn2)Oc2ncc(-c3ccccc3)cc2C1=O
inactive: [1] | [2] | [3] | [4]

O=C(C[C@H]1CC[C@H]2[C@@H](COC[C@H](O)CN2Cc2cccc(Cl)c2)O1)Nc1nccs1
inactive: [1] | [2] | [3] | [4]

CO[C@H]1CN(C)C(=O)c2cc(NS(=O)(=O)c3ccc(C)cc3)ccc2OC[C@@H](C)N(C(=O)NC(C)C)C[C@@H]1C
inactive: [1] | [2] | [3] | [4]

Cc1cc(C(=O)Nc2ccc3c(c2)C(=O)N(C)[C@H]2CC[C@@H](CC(=O)N[C@@H](C)c4ccccc4)O[C@H]2CO3)no1
inactive: [1] | [2] | [3] | [4]

COCC(=O)N1C[C@H](C)[C@H](OC)CN(C)C(=O)c2ccc(NC(=O)NC(C)C)cc2OC[C@@H]1C
inactive: [1] | [2] | [3] | [4]

CCC(C)(NC=O)C(=O)Nc1c(C)cccc1C (configuration not stated)
inactive: [1] | [2] | [3] | [4]

CC(C)NC(=O)Nc1cccc2c1O[C@@H](CN(C)C(=O)Nc1ccccc1)[C@@H](C)CN([C@@H](C)CO)C2=O
inactive: [1] | [2] | [3] | [4]
